# Bioassay records as filed in PubChem.
# TSG101-PTAP inh = qHTS Assay for Iinhibitors of HIV-1 Budding by Blocking the Interaction of PTAP/TSG101; Tumor susceptibility gene 101 protein (Homo sapiens), Q99816; Fluorescence polarization, FITC-PTAP peptide / Tsg101 binding; Potency, µM (highest dose often 115 µM), for the others: top-dose activity change, negative = inhibition, actives largely listed as inhibitors; 340,000 tested, under 10 active; AID 493005, 2010; active means well fitted inhibition curve with a large enough effect in the main read-out, with a control signal flat, not every such curve was filed as active; inconclusive means small, poorly fitted or top-dose-only effect, or effect the other way, or a change in a side signal; inactive means no such curve, though single readings can be large or run the other way; further: potency means the concentration at half of the fitted maximal effect; % of control where 0% means no effect
# Target sequence (Q99816 whole entry, looked up): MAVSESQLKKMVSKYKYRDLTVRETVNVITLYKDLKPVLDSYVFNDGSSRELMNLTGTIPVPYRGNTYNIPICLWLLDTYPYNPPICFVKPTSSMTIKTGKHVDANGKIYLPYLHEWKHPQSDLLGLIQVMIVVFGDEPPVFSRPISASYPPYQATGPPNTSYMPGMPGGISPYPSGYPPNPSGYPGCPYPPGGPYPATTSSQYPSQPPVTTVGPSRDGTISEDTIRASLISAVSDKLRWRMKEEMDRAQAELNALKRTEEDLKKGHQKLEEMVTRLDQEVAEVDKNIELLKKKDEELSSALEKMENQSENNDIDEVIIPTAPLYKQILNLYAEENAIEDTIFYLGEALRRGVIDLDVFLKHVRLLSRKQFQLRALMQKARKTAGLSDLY
#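 Steps: Tsg101 binding domain dispensed (10 uM final), compounds pinned in DMSO, FITC-labeled PTAP-motif peptide added (50 nM final); after 20 min binding at room temperature, polarization measured.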
# TCR activator = Activators of T cell receptors: qHTS campaign; AID 504894, 2011; Potency, µM (titrated, usually from 9.22 µM), for the others: at the highest dose activation of IL-2 secretion, actives largely listed as activators; 330,000 tested, under 10 active; primary human leukocytes, anti-CD3, IL-2 HTRF, 48 h; further: % of control where 0% means no effect
#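 IL-2 release read by HTRF sandwich (Eu cryptate donor, d2 acceptor, 665 nm emission) after 48 hr exposure of primary human leukocytes to compound together with anti-CD3 beads in the absence of co-stimulatory signals.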
# a7 integrin act = qHTS for Activators of Integrin-Mediated Alleviation for Muscular Dystrophy | Potency, µM (doses to about 38.3 µM), for inactives: at the highest dose activation, most hits filed as activators | hit rate 0.064% among 350,000 | alpha7betagal myoblasts, beta-gal FDG fluorescence, 48 h;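 further: potency means the concentration at half of the fitted maximal effect; 100% = response of the positive control SU9516; nearly all actives have a fitted effect of over 60% in size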
#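 alpha7betagal+/- myoblasts (passage 13, 250/well) treated 48 h at 37C with compounds at 1:260 dilution of DMSO stock. Lysed, then beta-galactosidase activity read as FDG fluorescence (ex 480/em 540) after 30 min, with pre-read for autofluorescence.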
# TSHR antagonist = Antagonists of the Thyroid Stimulating Hormone Receptor: HTS campaign. TSHR-expressing cells, TSH-stimulated cAMP HTRF, 2 h; stronger effect = lower value. hit rate 0.2% among 330,000. activity change, negative = inhibition, % at 11.5 µM. Thyrotropin receptor (Homo sapiens), P16473;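 active means activity change below a set negative limit, meaning inhibition stronger than a set level, cut at about -70% in these data; inconclusive means activity change between two set negative limits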; further: on the % scale 0 is the no-effect control and ±100 the full control effect
#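 Competitive HTRF cAMP read-out (cryptate anti-cAMP antibody, cAMP-d2; 30 min, room temperature) in freshly harvested TSHR cells. Compounds added before TSH at EC80 (4nM final), followed by 2 hours' incubation at 37 deg C.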
# MBNL1-CUG inh = qHTS Assay for Inhibitors of MBNL1-poly(CUG) RNA binding; Potency, µM (doses to about 57.5 µM), for inactives: at the top dose activity change, negative = inhibition, most hits filed as inhibitors; TR-FRET MBNL1-His/biotin-(CUG)12 binding, 665/545 ratio; Muscleblind-like protein 1 (Homo sapiens), Q9NR56; hit rate 0.036% among 280,000; active means well fitted inhibition curve with a large enough effect in the signal ratio, with a control signal flat, not every such curve was filed as active; inconclusive means small, poorly fitted or top-dose-only effect, or effect the other way, or a change in a side signal; inactive means no such curve, though single readings can be large or run the other way; the % refers to the signal ratio; further: potency means the concentration at half of the fitted maximal effect; on the % scale 0 is the no-effect control and ±100 the full control effect
#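 TR-FRET readout: Ex 340 nm, 665/545 nm emission ratio, normalized to buffer-only (basal) and MBNL1-(CUG)12 controls. Complex of MBNL1-His with Biotin-(CUG)12, compounds 92 nM–58 uM, incubated 60 min at room temperature.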
# CBFb-RUNX1 inh = qHTS Assay for Compounds Blocking the Interaction Between CBF-beta and RUNX1 for the Treatment of Acute Myeloid Leukemia; AlphaScreen CBFb-His/RUNX1-biotin binding, biochemical; Potency, µM (titrated, usually from 59.8 µM), inactives show at the highest dose activity, negative = inhibition, usual class: inhibitors; 230,000 tested, under 10 active; further: % of control where 0% means no effect
#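 CBFb-His/RUNX1-biotin, 30 nM each, preincubated 20 min RT; compound 15 min RT; Ni + streptavidin beads 50 ng each, 90 min RT; AlphaScreen read.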
# An asterisk follows results filed as active; ? = inconclusive; / = not tested or not shown; [ ] = dose if it differs, or a comment. Most compounds without a hit are left out; they make up all but 0.26% or so of the library. Unless noted, the call rests on the fitted dose curve; in most records, active means well fitted curve in the direction sought with a large enough effect; inconclusive means small, poorly fitted or top-dose-only effect, or another doubt; inactive means no such curve, though single readings can be large; an effect the other way counts as inactive or inconclusive.
SMILES,TSG101-PTAP inh,TCR activator,a7 integrin act,TSHR antagonist,MBNL1-CUG inh,CBFb-RUNX1 inh
CC[C@@]12CCCN3CCc4c(n(c5ccccc45)C(=O)C1)[C@H]32,/,/,/,/,/,-1%[21.7 µM]
Cc1cc(=O)oc2cc(OCc3ccccc3)ccc12,-5%,/,-11%,-6,4%,/
CCOC(=O)c1[nH]c2ccc(OC)cc2c1NC(=O)c1ccc2c(c1)OCO2,-6%,7%,-4%,7,-3%,0%
COc1ccc(OC)c(C2=Nn3c(nnc3-c3ccccc3O)SC2)c1,/,/,/,/,/,3%
O=Cc1s/c(=N\S(=O)(=O)c2ccccc2)n(CCCCl)c1Cl,1%,-1%,-62%,-70*,22%,-14%
Cc1cc(CNC(=O)[C@]2(C(F)(F)F)C[C@H](CCC3CCCCC3)CCCO2)nn1C,/,/,/,/,/,23%
CCOC(=O)c1c(C)[nH]c2ccc3c(c12)CN1CCc2cc(OC)ccc2[C@@H]1O3,/,/,/,/,/,-14%[21.7 µM]
COc1c(C=O)c(=O)[nH]c2c(OC)cccc12,/,/,/,/,/,26%
CCOc1cc(N2CCOCC2)c(OCC)cc1NC(=O)c1cccc(S(=O)(=O)N2CCOCC2)c1,2%,2%,0%,-88*,/,/
COc1ccccc1CNC(=O)c1cccc(-c2ccccc2OC)n1,/,/,/,/,/,4%[89.1 µM]
COc1ccc(-c2csc(NC(=O)c3ccccc3NS(=O)(=O)c3ccc(F)c(F)c3)n2)cc1,-8%,-2%,-71%,-88*,-2%,-5%
Cc1nc2c(cnn2-c2ccccc2)c(=O)n1/N=C/c1ccccc1,-1%,-57%,10µM*,-7,-8%,12%
CCn1c(C)cs/c1=N\S(=O)(=O)c1ccccc1,2%,3%,1%,-1,/,/
CCOC(=O)C1=C(CC)Nc2ccccc2N=C1NC(=O)c1ccc(OC)c(S(=O)(=O)N2CCCCC2C)c1 (stereo unspecified),2%,2%,14µM*,-2,-3%,-2%
CCOC(=O)c1[nH]c2cc(OC)c(OC)cc2c1NC(=O)c1ccc2c(c1)OCO2,-2%,0%,5%,-75*,-5%,1%
O=C1c2cccc3c([N+](=O)[O-])ccc(c23)C(=O)N1c1ccc(Cl)cn1,?,-2%,-64%,-89*,?,5%
Oc1c(Cl)cc(Cl)cc1Sc1cc(Cl)cc(Cl)c1O,/,/,/,-92*,-24%,-22%
CN(C)S(=O)(=O)c1cccc(-c2nn(-c3ccccc3)cc2/C=C2\SC(=S)NC2=O)c1,0%,-6%[46.1 µM],22%,-74*,9%,?
Cc1cc(=O)oc2ccc(OCc3ccccc3)cc12,-9%,-3%,23%,-118*,-6%,/
CC(C)(C)NC(=O)C(=O)NNC(=O)c1cccc(Br)c1,0%,5%,-1%,-79*,3%,-10%
COc1ccc(CNCc2cc(C)c(OC)cc2C)c(OC)c1,-2%,-9%,-54%,-129*,-1%,/
CC(C)Cn1c(-c2csc3c2CCCC3)n[nH]c1=S,-1%,-2%,23%,-82*,-7%,-10%
Cc1ccccc1C(=O)NN(C)c1nc2ccccc2nc1C(F)(F)F,-4%,2%,10%,1,36%,9%
COc1ccc(-c2cc3ncc(C)n3c(Nc3ncccc3C(N)=O)n2)cc1OC,/,/,/,-22,/,/
CN(C)S(=O)(=O)c1cccc(C(=O)Nc2ccc3c(c2)CCC3)c1,-1%,-5%,2.8µM*,-7,1%,/
SMILES,TSG101-PTAP inh,TCR activator,a7 integrin act,TSHR antagonist,MBNL1-CUG inh,CBFb-RUNX1 inh
Nc1nnc(-c2cccc(F)c2)s1,0%,8%,?,5,5%,6%
CCCCCCCCCCCCCCOS(=O)(=O)O,/,/,/,/,/,11%
COc1ccc(CCNC(=O)c2cccc3c2C(=O)N(C2CCCCC2)C3)cc1OC,-6%,-2%,-4%,-78*,-2%,/
O=C1/C(=C/c2ccccc2)Oc2ccccc21,/,/,/,/,/,-1%[13.1 µM]
Cc1ccc(-n2ncc3c(N4CCCC4)ncnc32)c(C)c1,2%,-10%,-10%,-10,?,28%
Cc1cc(=O)oc2cc(NC(=O)[C@H](CCCCN)NC(=O)[C@H](CC3CCCCC3)NC(=O)OCC3c4ccccc4-c4ccccc43)ccc12,/,/,/,/,/,11%
CC(=O)N(C1=C(Cl)C(=O)c2ccccc2C1=O)C1CCCCC1,2%,3%,-39%,-82*,?,1%
NC(=O)C1CCN(c2nc(-c3ccc(N4CCCCC4)nc3)cs2)CC1,/,/,/,-4,/,/
COc1ccc(C2CC(c3ccccc3)Oc3ccc(C(C)(C)C)cc32)cc1 (stereo unspecified),/,/,/,/,/,13%
Cc1cc(Nc2ccc(Cl)cc2)nc(NCc2ccccc2)n1,-1%,2%[46.1 µM],-48%,-8,6%,6%
CC(C)CC1NC(=O)N(CC(=O)N2c3ccccc3NC(=O)C2(C)C)C1=O (stereo unspecified),-3%,2%,5.6µM*,10,2%,-14%
Cc1nccc(-c2ccc(-n3cnc4ccccc43)cc2)n1,-2%,1%,-1%,-5,-1%,-1%
C/C(C/C(C)=C1/SC(=S)NC1=O)=C1\SC(=S)NC1=O,-8%,-2%,6%,-1,71%,-22%
Cc1ccc(CNc2ncnc(N)c2[N+](=O)[O-])cc1,-3%,-8%,10µM*,0,16%,0%
CC(C)=NOC[C@@H](O)[C@@H]1O[C@@H]2OC(C)(C)O[C@@H]2[C@H]1O,/,/,/,/,/,14%[13.1 µM]
CC(CCC(C)C(C)(C)C)[C@@H]1CC[C@H]2C3C[C@H](OS(O)(=S)=S)[C@H]4C[C@H](OS(O)(=S)=S)[C@@H](OS(O)(=S)=S)C[C@]4(C)[C@H]3CC[C@]12C (stereo partly specified) (tested in a mixture with another compound),?,7%,-24%,-83*,/,/
O=C(Nc1nc(-c2ccccc2)cs1)C1CCCN(S(=O)(=O)c2cccc([N+](=O)[O-])c2)C1 (stereo unspecified),-3%,3%,-6%,-19,10%,-22%
O=C(Nc1ccncc1)c1cn(-c2ccccc2)nc1-c1cccs1,-3%,-3%,-11%,-75*,61%,0%
